Screens deposited in PubChem by National Center for Advancing Translational Sciences (NCATS).
ELG1 repair inh – inhibitors of ELG1-dependent DNA repair in HEK293T cells | hit rate 2.3% among 330,000 | HEK293T ELG1-luciferase reporter, luminescence, 16 h; DNA damage induced by 5-fluorouridine | AID 504467 | Potency, µM (highest dose often 46.1 µM), for the others: at the top dose activity change, negative = inhibition, hits mostly inhibitors; further: on the % scale 0 is the no-effect control and ±100 the full control effect; nearly all actives have a fitted effect of over 55% in size
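In this reporter screen, reduction of luminescence relative to DMSO vehicle indicated activity. Compounds and 5-fluorouridine were added together to 2,000 cells per well, incubated for 16 hr at 37 °C, then developed with ONE-Glo.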
KB-V1 MDR tox – kills drug-selected multidrug resistant KB-V1 cells. KB-V1 MDR cells viability, CellTiter-Glo, 72 h. hit rate 3.4% among 400,000. Potency, µM (highest dose often 46.1 µM), actives largely listed as cytotoxic; further: on the % scale 0 is the no-effect control and ±100 the full control effect; nearly all actives have a fitted effect of over 60% in size
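Following 72 h at 37 degrees C with compound, KB-V1 cell viability was read by CellTiter-Glo luminescence, medium being phenol-red-free DMEM plus 10% FBS; concentration-response parameters came from normalized, curve-fitted qHTS data.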
MCF10A rereplic – inducers of DNA re-replication in MCF 10A breast cells | hit rate 2.9% among 350,000 | AID 624296 | Potency, µM (top dose mostly 46.1 µM), without a hit: top-dose activity, positive = re-replication, usual class: activators | MCF 10A DNA re-replication, Hoechst nuclear intensity, 48 h; further: % of control where 0% means no effect; nearly all actives have a fitted effect of over 50% in size
SW480 rerep – inducers of DNA re-replication in SW480 colon cancer cells; Potency, µM (top dose mostly 46.1 µM), for the others: at the highest dose re-replication activation, most hits filed as activators; AID 624297; SW480 DNA re-replication, Hoechst DNA content imaging, 48 h; hit rate 1.8% among 340,000; further: % of control where 0% means no effect; nearly all actives have a fitted effect of over 55% in size
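250 cells/well; 23 nL cpd via pin tool; 48 hr, 37 C, 5% CO2; Hoechst 40 min; imager read of total nuclear intensity, ex 405/em 500-530 nm.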
KB-3-1 cytotox – KB-3-1 parental cell cytotoxicity; KB-3-1 viability, CellTiter-Glo ATP luminescence, 72 h; Potency, µM (series often up to 46.1 µM), hits mostly cytotoxic; hit rate 1.4% among 400,000; AID 1347075; further: on the % scale 0 is the no-effect control and ±100 the full control effect; nearly all actives have a fitted effect of over 60% in size
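Parental KB-3-1 viability, qHTS format: 72 h compound exposure, 37 °C; CellTiter-Glo; media-only wells and DMSO plates as controls; concentration-effect fits on corrected data.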
* hit, by the source's call; [ ] = another dose, or the depositor's remark. Shown are actives, neighbours in structure and some others; about 8.1% of the full set was active somewhere. The call rests on the fitted dose curve; in most records, active means well fitted curve in the direction sought with a large enough effect; inconclusive means small, poorly fitted or top-dose-only effect, or another doubt; inactive means no such curve, though single readings can be large; an effect the other way counts as inactive or inconclusive. Potency means the concentration at half of the fitted maximal effect.

`c1ccc(-c2nnsc2Sc2ccccn2)cc1` gave ELG1 repair inh inconclusive, KB-V1 MDR tox inactive, MCF10A rereplic 20.4%, SW480 rerep -5.1% and KB-3-1 cytotox inactive.
Screening c1ccc(-c2ccc(-c3nc(-c4cccnc4)no3)cc2)cc1 returned ELG1 repair inh inconclusive, KB-V1 MDR tox 16.4µM*, MCF10A rereplic 17.3%, SW480 rerep -8.5% and KB-3-1 cytotox inactive.
`CC(C)(C)OC(=O)NCc1ccc(NC(=O)c2nc[nH]c2C(=O)NCCN(CCNC(=O)c2[nH]cnc2C(=O)Nc2ccc(CNC(=O)OC(C)(C)C)cc2)CCNC(=O)c2[nH]cnc2C(=O)Nc2ccc(CNC(=O)OC(C)(C)C)cc2)cc1` gave ELG1 repair inh 7.2%, KB-V1 MDR tox inactive, MCF10A rereplic -6.0%, SW480 rerep -1.1% and KB-3-1 cytotox inactive.
COC(=O)[C@@]1(Cc2ccc(OC)cc2)[C@H]2c3cc(C(=O)N4CCCC4)n(CCc4ccc(OC)c(Br)c4)c3C[C@H]2CN1C(=O)c1ccccc1 was read as KB-V1 MDR tox 18.4µM* and KB-3-1 cytotox inconclusive.
`Cc1ccc(N=Nc2ccc(O)c3ncccc23)cc1` gave ELG1 repair inh inconclusive, KB-V1 MDR tox inactive, MCF10A rereplic inconclusive, SW480 rerep 1.16µM* and KB-3-1 cytotox inconclusive.
For Cc1ccc(S(=O)(=O)NC2c3cccc4cccc(c34)C2Sc2nc(C)cc(C)n2)cc1 (stereo not given) the results were ELG1 repair inh -22.1%, KB-V1 MDR tox 5.17µM*, MCF10A rereplic inconclusive, SW480 rerep -59.4% and KB-3-1 cytotox inactive.
`O=C(CC1(O)C(=O)Nc2ccccc21)c1ccccc1O` (stereo not given) gave ELG1 repair inh 1.8%, KB-V1 MDR tox inactive, MCF10A rereplic 7.3%, SW480 rerep -2.2% and KB-3-1 cytotox inactive.
For C/C(=C\c1ccco1)C1C(C#N)=C(N)Oc2n[nH]c(-c3ccc(C)cc3)c21 (stereo not given) the results were ELG1 repair inh -13.7%, KB-V1 MDR tox inactive, MCF10A rereplic -0.9%, SW480 rerep -0.6% and KB-3-1 cytotox inactive.
CNc1nc2[nH]c(=O)c3c(c2s1)OC(N)=C(C#N)C3c1cccc(F)c1 (stereo not given) was read as ELG1 repair inh -4.5%, KB-V1 MDR tox inactive, MCF10A rereplic -4.1%, SW480 rerep -5.9% and KB-3-1 cytotox inactive.
C#CCOCCOCCOCCNc1nc(N2CCN(C(=O)CCCCCCCCCCNC(=O)[C@@H](CCSC)n3cc(CCO)nn3)CC2)nc(N2CCN(C(=O)CCCCCCCCCCNC(=O)[C@H]([C@@H](C)CC)n3cc(CCCCN=C(N)N)nn3)CC2)n1 was read as ELG1 repair inh inconclusive, KB-V1 MDR tox inconclusive, MCF10A rereplic -10.4%, SW480 rerep -7.2% and KB-3-1 cytotox 16.4µM*.
CCN(CC)S(=O)(=O)c1cccc(S(=O)(=O)c2cccc(S(=O)(=O)N(CC)CC)c2)c1 was read as ELG1 repair inh 8.91µM*, KB-V1 MDR tox inactive, MCF10A rereplic inconclusive, SW480 rerep -3.6% and KB-3-1 cytotox inconclusive.
For Cc1ccc(NC(=O)c2cc(-c3cccs3)nc3ccccc23)c(C)c1 the results were KB-V1 MDR tox inactive and KB-3-1 cytotox inactive.
For O=C(c1ccc(-c2ccc([N+](=O)[O-])cc2)o1)N1CCCC(C(F)(F)F)C1 (stereo not given) the results were ELG1 repair inh -26.2%, KB-V1 MDR tox inactive, MCF10A rereplic 14.1%, SW480 rerep -5.8% and KB-3-1 cytotox inactive.
For COc1ccc(COCC(O)CN(Cc2ccco2)Cc2ccccc2O)cc1 (stereo not given) the results were ELG1 repair inh -16.6%, KB-V1 MDR tox 20.6µM*, MCF10A rereplic 7.1%, SW480 rerep 2.4% and KB-3-1 cytotox inactive.
For O=C1NC2c3c(I)sc(I)c3C(=O)C2O1 (stereo not given) the results were KB-V1 MDR tox inactive, MCF10A rereplic 13µM*, SW480 rerep 16.4µM* and KB-3-1 cytotox inconclusive.
Screening Cc1noc(C)c1COc1ccc(C(=O)NNC(=O)c2ccccc2)cc1 returned ELG1 repair inh -3.1%, KB-V1 MDR tox 7.31µM*, MCF10A rereplic 20.6µM*, SW480 rerep 13µM* and KB-3-1 cytotox 4.61µM*.
`Cc1nc(Nc2cnc(/C=C/c3cc(C(=O)Nc4cccc(C(F)(F)F)c4)ccc3C)cn2)cc(N2CCNCC2)n1` gave ELG1 repair inh inconclusive, KB-V1 MDR tox inconclusive, MCF10A rereplic 14.6µM*, SW480 rerep 16.4µM* and KB-3-1 cytotox inconclusive.
Screening CCCCn1c(NCc2cc(C)ccc2O)nc2ccccc21 returned KB-V1 MDR tox inactive and KB-3-1 cytotox inactive.
Screening c1ccc(C(Cc2nc(-c3ccncc3)no2)c2ccccc2)cc1 returned ELG1 repair inh -4.8%, KB-V1 MDR tox inactive, MCF10A rereplic 3.6%, SW480 rerep -1.4% and KB-3-1 cytotox 11.6µM*.
COC(=O)[C@]12CCCCC=C1N(Cc1ccc(Cl)cc1Cl)C(=O)[C@H](CC(=O)NCc1ccc(C)o1)C2 was read as KB-V1 MDR tox inactive and KB-3-1 cytotox inactive.
Cn1c(NCCCO)nc2c(c1=O)C1(CCCCC1)Cc1ccccc1-2 was read as ELG1 repair inh -5.3%, KB-V1 MDR tox inactive, MCF10A rereplic 18.4µM*, SW480 rerep 0.2% and KB-3-1 cytotox inactive.
Screening CCc1c(C(=O)NC2CCCc3ccccc32)[nH]c(C)c1C(C)=O (stereo not given) returned ELG1 repair inh inconclusive, KB-V1 MDR tox inactive, MCF10A rereplic -4.5%, SW480 rerep 1.7% and KB-3-1 cytotox inconclusive.
Screening Cc1[nH]c2ccccc2c1/C=C/c1ccc2ccccc2n1 returned KB-V1 MDR tox inconclusive and KB-3-1 cytotox inactive.
`Cc1ccc(-c2nc3ccccc3s2)cc1NC(=O)c1ccc2c(c1)OCO2` gave ELG1 repair inh inconclusive, KB-V1 MDR tox inactive, MCF10A rereplic 8.1%, SW480 rerep inconclusive and KB-3-1 cytotox inactive.
Screening Cc1cccc(NC(=O)CSc2nc3c(oc4ccccc43)c(=O)n2Cc2ccco2)c1 returned KB-V1 MDR tox inactive and KB-3-1 cytotox inactive.
For Cc1sc2ncnc(NCC(c3ccco3)N(C)C)c2c1C (stereo not given) the results were ELG1 repair inh inconclusive, KB-V1 MDR tox 18.4µM*, MCF10A rereplic 2.4%, SW480 rerep 0.0% and KB-3-1 cytotox inactive.
`COc1ccc(C(=O)/C(=C\c2ccco2)N2C=CC=CC2=C(C#N)C#N)cc1` gave ELG1 repair inh inconclusive, KB-V1 MDR tox 7.31µM*, MCF10A rereplic 1.3µM*, SW480 rerep inconclusive and KB-3-1 cytotox inconclusive.
`COc1ccc(NC(=O)c2ccc(OCc3c(C)noc3C)c(OC)c2)cn1` gave ELG1 repair inh 3.4%, KB-V1 MDR tox inactive, MCF10A rereplic 6.1%, SW480 rerep -3.4% and KB-3-1 cytotox inactive.
For O=C(NC(Cc1ccccc1)C(=O)N1CCCCCC1)c1ccccc1 (stereo not given) the results were ELG1 repair inh -1.2%, KB-V1 MDR tox inactive, MCF10A rereplic 12.6%, SW480 rerep 1.0% and KB-3-1 cytotox inactive.
`O=C(Nc1cccnc1)c1ccc2nc(-c3ccccc3)c(-c3ccccc3)nc2c1` gave ELG1 repair inh 23.1µM*, KB-V1 MDR tox inconclusive, MCF10A rereplic inconclusive, SW480 rerep -31.8% and KB-3-1 cytotox inactive.
For O=C(Nc1ccc2oc(-c3ccccc3)nc2c1)C1CCCO1 (stereo not given) the results were ELG1 repair inh inconclusive, KB-V1 MDR tox inconclusive, MCF10A rereplic 8.8%, SW480 rerep -1.2% and KB-3-1 cytotox inconclusive.
